Assay outcomes as filed in PubChem.
DAX1 inh-1 = NR0B1 (DAX1) inhibition. HEK293 Gal4-DAX1 luciferase reporter, luminescence. inhibition, % at 6.75 µM. actives 0.99% (n = 340,000);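 active means inhibition above the mean over all tested compounds plus 3 SD, cut at about 4.2% in these data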;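 further: inhibition shows as a rise in luminescence from relieved DAX1 repression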
ssDAF-12 act = activators of S. stercoralis DAF-12 nuclear receptor; HEK293 ssDAF-12/GRIP1 lit1-tk-luc reporter, luminescence; % of 3 µM dafachronic acid response; activation, % at 6.8 µM; actives 1% (n = 370,000);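 active means activation above the mean over all tested compounds plus 3 SD, cut at about 0.9% in these data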
SMARCA2 act = increases SMARCA2 function in MMTV reporter cells | actives 1% (n = 370,000) | MG213 cells, MMTV-luciferase reporter, dexamethasone, overnight | activation, % at 9.1 µM; in the data active means activation above about 7.8%
hcDAF12 agonist = activators of H. contortus DAF-12 nuclear receptor. actives 1.4% (n = 370,000). AID 652067. activation, % at 6.8 µM. HEK293 hcDAF-12 lit1-tk-luc reporter, luminescence; 0% DMSO, 100% Δ7-dafachronic acid;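 active means activation above the mean of all tested compounds plus 3 SD, cut at about 5.5% in these data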
hgDAF12 agonist = agonists of H. glycines DAF-12 nuclear receptor; HEK293 GAL4-hgDAF12 UAS-luciferase reporter, agonist luminescence; normalized to butyrate control; activation, % at 6.8 µM; actives 1.8% (n = 370,000); AID 687014;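 active means activation above a cutoff set at the mean of all screened compounds plus 3 SD, cut at about 10% in these data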
DAX1 inh-2 = DAX1 (NR0B1) inhibition, primary screen. HEK293T StAR-luciferase reporter, SF-1/DAX-1 repression relief. inhibition, % at 6.8 µM. actives 1.1% (n = 370,000). AID 652010;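 active means inhibition above the mean over all tested compounds plus 3 SD, cut at about 3.6% in these data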;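 further: higher inhibition means more luminescence from relief of DAX-1 repression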
DAX1 conf = NR0B1 (human) inhibition, confirmation; shares compounds with DAX1 inh-2; HEK293T StAR-promoter luciferase reporter, SF-1/DAX-1 repression; inhibition, % at 6.8 µM; actives 87% (n = 2,400); AID 652134;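 active means inhibition above the average of every tested compound plus 3 SD, cut at about 3.8% in these data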;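 further: active compounds raise luminescence by relieving repression of the StAR reporter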
Target sequence (P51843 whole entry, looked up): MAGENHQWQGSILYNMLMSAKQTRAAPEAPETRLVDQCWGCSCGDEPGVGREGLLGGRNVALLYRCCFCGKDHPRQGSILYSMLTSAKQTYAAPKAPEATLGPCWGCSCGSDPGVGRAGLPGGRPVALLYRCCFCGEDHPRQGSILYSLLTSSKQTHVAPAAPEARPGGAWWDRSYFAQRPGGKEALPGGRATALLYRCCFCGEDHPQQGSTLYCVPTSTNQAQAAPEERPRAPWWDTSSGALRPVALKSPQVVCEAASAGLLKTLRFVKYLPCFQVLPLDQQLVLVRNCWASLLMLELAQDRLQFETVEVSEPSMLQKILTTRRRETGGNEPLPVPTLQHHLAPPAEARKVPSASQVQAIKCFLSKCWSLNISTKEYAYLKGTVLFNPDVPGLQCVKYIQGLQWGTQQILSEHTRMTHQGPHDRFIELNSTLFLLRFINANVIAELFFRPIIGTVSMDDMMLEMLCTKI
SF1 mutant ctr = nonselective inhibitor or artifact in SF-1 mutant DAX1 counter-screen. actives 78% (n = 2,400). inhibition, % at 6.8 µM. shares compounds with DAX1 inh-2. HEK293 StAR-luciferase, SF-1 AF2 mutant, luminescence;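 active means inhibition above the mean of all tested compounds plus 3 SD, cut at about 3% in these data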
SMARCA2 act conf = SMARCA2 activation, confirmation screen; shares compounds with SMARCA2 act; MG213 cells, MMTV-luciferase with dexamethasone, luminescence, overnight; MG213 cells expressing E1A, Rb sequestered; DMSO wells 0%, reference activator 100%; activation, % at 9.1 µM; actives 30% (n = 3,500);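 active means activation above its plate's cutoff, the mean activation of tested wells plus 3 SD, cut at about 7.9% in these data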
GAL4-VP16 Luc = activates GAL4-VP16 luciferase, flagging SMARCA2 activator hits. shares compounds with SMARCA2 act. actives 41% (n = 3,500). HEK293 GAL4-VP16 pG5luc reporter, luciferase luminescence; scaled: DMSO wells 0%, SAHA wells 100%. activation, % at 9.1 µM;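 active means activation above the solvent-only control well mean plus 3 SD, averaged across control plates, cut at about 5.2% in these data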
LXR ag = activates human LXR-beta, counter-screen for hcDAF-12 agonists | shares compounds with hcDAF12 agonist | HEK293 Gal4-LXR tk-luc reporter, luminescence, 24 h; normalized: DMSO 0%, positive control 100% | 3,400 tested, under 10 active | activation, % at 6.8 µM | AID 743027;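 active means mean percent activation of the reporter above a cutoff set as the average over tested compounds plus their standard deviation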
hcDAF12 ag = confirmation of H. contortus DAF-12 agonists. actives 61% (n = 3,400). activation, % at 6.8 µM. AID 743032. shares compounds with hcDAF12 agonist. HEK293 hcDAF-12 lit1-tk-luc reporter, luminescence; % of Δ7-dafachronic acid response;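 active means mean activation across triplicate tests above the threshold derived from the earlier primary screen, cut at about 5.5% in these data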
hgDAF12 ag = confirmation of H. glycines DAF-12 agonists | shares compounds with hgDAF12 agonist | HEK293 GAL4-hgDAF12 luciferase reporter, agonist mode; percent of butyrate response | activation, % at 6.8 µM | actives 80% (n = 3,300) | AID 743050;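 active means mean activation over triplicate wells above the hit cutoff derived from the earlier primary screen, cut at about 11% in these data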
LXR ag 2 = counter-screen for DAF-12 agonists: agonists of human LXR-beta; shares compounds with hgDAF12 agonist; HEK293 Gal4-LXR luciferase reporter, 24 h; activation, % at 6.8 µM; 3,300 tested, under 10 active;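 active means mean activation of the triplicate above a set limit carried over from the primary screen, none filed active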
Hits are given with their value; - = inactive; . = no result shown. A selection: hits, their analogues and other compounds. The true share with any hit is near 4.8%.

SMILES | DAX1 inh-1 | ssDAF-12 act | SMARCA2 act | hcDAF12 agonist | hgDAF12 agonist | DAX1 inh-2 | DAX1 conf | SF1 mutant ctr | LXR ag | hcDAF12 ag | hgDAF12 ag | LXR ag 2 | others
Cc1ccc(N2C(=O)CCSC23C(=O)Nc2ccccc23)cc1 (centres undefined) | - | - | - | - | - | - | . | . | . | . | . | .
COc1nc(C)ccc1-c1noc(-c2ccco2)n1 | - | - | - | 7.8 | 15 | 5.0 | 12 | 5.4 | - | 6.6 | 15 | -
O=C(NC(Cc1ccccc1)C(=O)O)/C(=C/c1ccc([N+](=O)[O-])cc1)NC(=O)c1ccccc1 (centres undefined) | - | - | - | - | - | - | . | . | . | . | . | .
O=C(/C=C/Nc1ccccc1F)c1ccc(Br)cc1 | - | 1.5 | 17 | 12 | 17 | 5.2 | 14 | 8.4 | - | 14 | 23 | - | SMARCA2 act conf=-;GAL4-VP16 Luc=14
COc1cccc(-c2cc(C(=O)NC3CCCC3)no2)c1 | - | - | - | - | 20 | 5.0 | 9.9 | 5.3 | . | . | 16 | -
c1ccc2sc(N3CCCCC3)nc2c1 | - | - | - | - | 13 | 7.8 | 9.7 | 6.5 | . | . | 15 | -
CCN=c1scc(-c2ccc(F)cc2)n1/N=C/c1ccccn1 | - | - | - | - | 21 | 6.8 | 7.2 | 4.8 | . | . | - | -
CC(C)(C)C(c1nc2ccccc2[nH]1)n1c(-c2cccc(S(C)(=O)=O)c2)nc2ccccc21 (centres undefined) | . | - | - | - | 16 | 16 | 7.7 | 9.5 | . | . | 12 | -
NC(=Nc1ccccc1)NC(=O)c1nc(Cl)c(N)nc1N | - | - | 9.2 | - | 17 | 5.4 | 8.2 | 6.4 | . | . | 14 | - | SMARCA2 act conf=27;GAL4-VP16 Luc=11
COCCCn1cc(CN2CC(N3CCN(CCN(C)C)CC3)CS2(=O)=O)nn1 (centres undefined) | . | - | - | - | - | - | . | . | . | . | . | .
CC1CCN(C(=O)c2ccc3ccccc3c2)CC1 | - | - | - | - | 14 | 7.9 | 6.8 | 3.8 | . | . | 15 | -
CC(C)(C)c1ccc(-c2ccc3c(c2)S(=O)(=O)c2ccccc2C3=O)cc1 | - | - | - | - | - | - | . | . | . | . | . | .
O=C(Nc1ccc2c(c1)OCO2)c1ccc(Cl)s1 | - | 1.9 | - | 14 | 16 | 4.6 | 12 | 9.9 | - | 12 | 21 | -
N/C(=N\OC(=O)c1ccco1)c1ccccc1 | - | - | - | - | - | - | . | . | . | . | . | .
CC1Oc2ccccc2C=C1/C=N/Nc1ccc(C(=O)O)cc1 (centres undefined) | - | 0.9 | - | 6.9 | 14.5 | 6.3 | 19.0 | 9.3 | - | 14.8 | 14.3 | -
COC(=O)c1cc(C(=O)OCC(=O)NC(=O)NCc2ccccc2)cc([N+](=O)[O-])c1 | - | - | - | - | - | - | . | . | . | . | . | .
